High-throughput results: PubChem BioAssay, National Center for Advancing Translational Sciences (NCATS)
Giardia kill: kills Giardia lamblia; Giardia lamblia trophozoite viability; activity change, % at 7.66 µM, hits read low; hit rate 0.15% among 340,000; in the data active = activity change below about -80%; inconclusive = between about -30% and that limit;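 note: parasites exposed to compound for two days anaerobically before the ATP read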
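Luminescent ATP signal served as the viability read-out, measured 15-30 min after adding ATP detection reagent to trophozoites that had been incubated with compounds for 48 hrs at 37 deg C anaerobically at 100 cells/well.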
Anesthetic bind: binds horse apoferritin like a general anesthetic; P02791; apoferritin/1-aminoanthracene competitive binding, fluorescence; Potency, µM (doses to about 77.5 µM), most hits filed as inhibitors; hit rate 0.074% among 350,000; AID 485281; note: nearly all actives have a fitted effect of over 20% in size
Target sequence (P02791 2-175 limits assumed): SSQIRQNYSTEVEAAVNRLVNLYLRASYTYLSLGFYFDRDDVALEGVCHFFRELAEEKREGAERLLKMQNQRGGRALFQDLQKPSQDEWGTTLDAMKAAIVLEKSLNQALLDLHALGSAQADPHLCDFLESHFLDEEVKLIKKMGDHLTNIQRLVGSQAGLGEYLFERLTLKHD
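10 uM apoferritin + 50% sat. 1-AMA, PBS; cpd 10 min RT; Ex380/Em535 endpoint; normalized to free probe vs complex; 4-param Hill fit; propofol titration as pos. ctrl.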
Nrf2 inh: blocks Nrf2 signaling. A549 ARE-Fluc reporter, luciferase luminescence, 18-24 h. hit rate 2.1% among 360,000. AID 504444. Potency, µM (series often up to 46 µM), actives largely listed as inhibitors; note: nearly all actives have a fitted effect of over 60% in size
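A549 ARE_Fluc cells, 5000/well, 5% FBS OPTI-MEM; compounds in dose-response, 18-24 h at 37 °C/5% CO2; CellTiter-Fluor viability read (Ex 405/Em 525), then BugLite luciferase luminescence = Nrf2 activity.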
A549 viability: A549 cytotoxicity, counter-screen for Nrf2 inhibitors | A549 ARE-Fluc cells, CellTiter-Fluor viability, 18-24 h | Potency, µM (highest dose often 46 µM), hits mostly inhibitors | hit rate 0.16% among 390,000
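A549 ARE-Fluc cells in 5% FBS OPTI-MEM, 5000 cells/well, rested 2 h then exposed to compounds in concentration-response for 18-24 h at 37 °C. Viability by CellTiter-Fluor fluorescence (Ex 405/Em 525) after 30 min; luciferase luminescence (BugLite, 15 min, RT) read afterwards.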
IDH1 R132H inh: blocks human mutant IDH1 R132H enzyme; O75874; IDH1-R132H enzyme, NADPH consumption, diaphorase/resazurin fluorescence; Potency, µM (titrated, usually from 76.6 µM), hits mostly inhibitors; hit rate 0.093% among 390,000; AID 602179; note: nearly all actives have a fitted effect of over 65% in size
Target sequence (O75874 whole entry R132H, stated change not applied): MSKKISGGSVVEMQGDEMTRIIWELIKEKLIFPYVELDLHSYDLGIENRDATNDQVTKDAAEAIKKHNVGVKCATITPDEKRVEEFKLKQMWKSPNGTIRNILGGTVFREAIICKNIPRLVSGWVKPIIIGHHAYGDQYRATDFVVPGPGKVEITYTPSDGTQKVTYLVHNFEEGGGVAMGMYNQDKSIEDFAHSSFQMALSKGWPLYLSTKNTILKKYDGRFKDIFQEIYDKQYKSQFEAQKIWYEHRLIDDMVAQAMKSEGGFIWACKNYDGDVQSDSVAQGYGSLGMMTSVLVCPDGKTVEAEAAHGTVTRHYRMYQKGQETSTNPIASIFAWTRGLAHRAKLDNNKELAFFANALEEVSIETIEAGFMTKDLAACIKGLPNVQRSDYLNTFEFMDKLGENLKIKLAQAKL
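IDH1-R132H (0.5 ug/mL dispensed) in pH 7.5 Tris buffer was preincubated 30 min with compound, then given a substrate mix of 0.016 mM NADPH and 2 mM alpha-KG for 80 min at room temperature; remaining NADPH was read by diaphorase/resazurin fluorescence.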
Nrf2 ARE act: activators of Nrf2 (ARE) signaling. AREc32 ARE-luciferase reporter (MCF7-derived line), luminescence, 24 h. Potency, µM (series often up to 46.1 µM), most hits filed as activators. hit rate 0.31% among 410,000. AID 624171; note: nearly all actives have a fitted effect of over 65% in size
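Each well held 1000 AREc32 cells, which were incubated with compound for 24 hr at 37 deg C after overnight attachment, and ARE reporter activity was quantified by firefly luciferase luminescence.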
A number is an active result; i = inactive; ? = inconclusive; nt = no result given; ! = not active in a repeat; [ ] = dose if it differs, or a comment. Sampled rows, rich in hits. Any-hit rate of the full collection: about 2.3%. Unless noted, calls come from the whole dose curve; as a rule, active = well fitted curve in the direction sought with a large enough effect; inconclusive = small, poorly fitted or top-dose-only effect, or another doubt; inactive = no such curve, though single readings can be large; an effect the other way counts as inactive or inconclusive.

SMILES	Giardia kill	Anesthetic bind	Nrf2 inh	A549 viability	IDH1 R132H inh	Nrf2 ARE act
CC12CCC(=O)C=C1CCC1C2CCC2(C)C1CCC2(O)C(=O)CO (stereo unspecified)	i	nt	?	i	i	i
COc1ccc(C(=O)NCC(=O)NCC(=O)OCC(=O)c2ccc(Br)cc2)cc1	i	i	i	i	i	i
CCCc1nc2ccccc2n2c(-c3ccc(C)cc3)c3c(=O)n(C)c(=O)n(C)c3c12	nt	i	i	i	?	i
O=C(NC(=S)N(Cc1ccccc1)Cc1ccccc1)c1ccccc1F	i	?	12µM	i	i	i
CCOC(=O)N1CC=C2C(C#N)=C(N)C(C#N)(C#N)[C@H](c3cccs3)C2C1 (stereo partly specified)	i	i	i	i	i	i
Cc1ccc(NC(=O)C2CCCN2S(=O)(=O)c2ccc3c(c2)C(C)(C)C(=O)N3C)cc1 (stereo unspecified)	nt	i	?	i	i	i
c1cncc(CNc2ncnc3ccc(-c4ccoc4)cc23)c1	i	nt	i	i	nt	i
Cc1cc(C)cc(N2C(=O)CCSC23C(=O)N(Cc2ccccc2)c2ccccc23)c1 (stereo unspecified)	nt	i	i	i	?	i
CN(CC1CCCO1)S(=O)(=O)c1ccc(C(=O)Nc2nc(-c3ccccn3)cs2)cc1 (stereo unspecified)	i	i	5.2µM	?	i	i
O=C1CC(Sc2nnc(-c3ccccc3O)o2)C(=O)N1c1ccccc1 (stereo unspecified)	i	?	i	i	i	i
COc1ccc(Nc2nc(N3CCCC3)nc3ccccc23)c(OC)c1	i	i	?	18µM	i	i
CC(=O)C1CCC2C3CC(C)C4=CC(=O)CC[C@@]4(C)C3C(O)C[C@@]12C (stereo partly specified)	nt	i	nt	nt	nt	nt
CC(C)(C)Nc1ncnc2sc(-c3ccccc3)cc12	i	i	12µM	?	i	i
CC1CCN(C(=S)NCCc2ccccc2)CC1	i	i	nt	i	i	i
COc1ccc2[nH]c(C(=O)N/N=C/c3ccc(O)cc3O)cc2c1	i	i	2.3µM	i	i	i
COCCCNC(=O)c1cnc2sc(N3CCCCCC3)nn2c1=O	nt	i	i	i	i	i
CN1CC(c2ccc(Cl)c(Cl)c2)[C@@]2(COc3ccccc3C2=O)[C@@]12C(=O)Nc1ccccc12 (stereo partly specified)	i	i	18.4µM	?	i	i
Oc1ccc(CCc2ccccc2)c2cccnc12	nt	nt	?	i	nt	nt
CCCN(C(=O)c1nn(-c2ccc(OC)cc2)c(=O)c2c1c1ccccc1n2C)c1ccc(CC)cc1	nt	i	i	i	nt	i
CCOc1ccc(-c2noc(CSc3nnc(Cc4ccccc4)n3-c3cccc(C)c3)n2)cc1	nt	i	26µM	?	i	i
NNC(=O)c1cc2c(N3CCC(Cc4ccccc4)CC3)ncnc2s1	i	?	26µM	i	?	i
CCOC(=O)c1cnc(-n2nc(C)cc2C)nc1NNc1nc(C)cc(C)n1	i	i	i	i	i	i
CCOc1ccc2[nH]c(C(=O)N/N=C/c3ccc(OC)cc3)cc2c1	i	i	i	i	i	i
O=S(=O)(NC1CC1)c1ccc(S(=O)(=O)N2CCCc3ccccc32)cc1	i	?	23µM	i	i	i
Cc1cc(C)c(S(=O)(=O)c2ccccc2)c(OC(=O)c2c(F)cccc2F)n1	i	i	?	i	i	i
SMILES	Giardia kill	Anesthetic bind	Nrf2 inh	A549 viability	IDH1 R132H inh	Nrf2 ARE act
N#Cc1c(Cl)cccc1Oc1ccc([S+](=O)([O-])N2CCN([S+](=O)([O-])c3c(F)cccc3F)CC2)cc1	nt	nt	i	i	nt	nt
CC(NC(=O)COC(=O)c1ccco1)C12CC3CC(CC(C3)C1)C2 (stereo unspecified)	i	nt	i	i	nt	nt
O=C(N/N=C/c1cccc(Oc2ccc([N+](=O)[O-])cc2[N+](=O)[O-])c1)c1cncc(Br)c1	i	i	13µM	?	i	?
Cc1ccc2nsnc2c1S(=O)(=O)Nc1cccc2cccnc12	nt	i	8.2µM	?	nt	nt
COc1ccc(NC(=O)C2CCN(S(=O)(=O)c3ccc4c(c3)NC(=O)C(C)S4)CC2)cc1 (stereo unspecified)	i	i	23µM	i	i	i
CCOC(=O)C1(C)CCN1C(=O)c1ccccc1Br (stereo unspecified)	nt	nt	nt	nt	nt	i[9.22 µM]
Cc1cccc(Cn2c(NCCO)nc3c2c(=O)n(C)c(=O)n3C)c1	i	i	4.1µM	i	i	i
CCc1ccc(NC(=O)CCn2c(=O)c3cccn3c3ccccc32)cc1	i	i	?	i	i	i
c1coc(-c2cnc3ccccc3n2)c1	nt	nt	nt	nt	i	4µM
CC(=O)NC(c1cc(Cl)c2cccnc2c1O)C(C)C (stereo unspecified)	i	nt	21µM	i	nt	i
C(=C\c1nc(-c2ccccc2)no1)/c1ccccc1	i	i	?	i	i	14µM
Cn1nc(CC(=O)Nc2ccc(N3CCN(C(=O)OC(C)(C)C)CC3)cc2)c2ccccc2c1=O	i	i	10µM	i	i	i
CC(=O)Nc1cc(C(=O)NCc2ccccc2Cl)ccc1Sc1ccc(F)cc1	nt	i	nt	i	i	i
Cc1noc2ncnc(N3CCCCC3)c12	i	i	i	i	i	i
Cc1ccc(-n2c(=O)c3ccc(C(=O)NCc4ccccc4Cl)cc3n(CC(=O)Nc3ccc(C)cc3C)c2=O)cc1	nt	i	i	i	i	i
CCNC(=S)N(CCc1ccccc1C)Cc1cc2cc(OC)c(OC)cc2[nH]c1=O	i	i	i	i	i	i
COc1ccc(CCN2C(=O)c3[nH]nc(-c4ccccc4O)c3C2c2ccc(OC)c(OC)c2)cc1 (stereo unspecified)	nt	i	i	i	i	i
CN(Cc1ccc(F)cc1)C(=O)c1cccc(S(=O)(=O)N2CCN(c3ccccc3)CC2)c1	i	nt	23µM	i	i	i
CCC1(c2ccccc2)SCC(c2ccccc2)=NC1=O (stereo unspecified)	i	nt	18.4µM	i	i	i
CC(C)c1cc(C(C)C)c(S(=O)(=O)Nc2cccc3cccnc23)c(C(C)C)c1	nt	i	?	i	nt	nt
CCN(CC)c1ccc(/C=N/NC(=O)c2cccc(S(=O)(=O)Nc3ccccc3OC)c2)cc1	i	i	i	i	i	i
CCc1ccc(CNC(=O)c2ccc3nc(SCc4ccc(F)cc4)n(C)c3c2)cc1	nt	i	?	i	i	i
Cc1ccc(-c2ccc(=O)n(CC(=O)N3CCN(c4cccc(C)c4)C(C)C3)n2)cc1 (stereo unspecified)	i	25µM	i	i	i	i
C=CCOc1ccc(/C=C/C(=O)OCC(=O)N2CCC(c3ccccc3)=N2)cc1	i	nt	21µM	i	i	i
CCCN1CNc2c(c(=O)[nH]c(=S)n2CCC)C1	i	nt	i	i	nt	nt
CC(=NNC(=O)c1ccncc1)c1ccccc1Cl	i	nt	i	i	i	i
CN(C)S(=O)(=O)c1ccc2c(c1)nnn2CCNC(=O)Nc1ccc(Cl)cc1	nt	i	nt	i	i	i
CCCCN(CCCC)S(=O)(=O)c1ccc(NC(=O)c2cccs2)cc1	i	?	18.4µM	?	i	i
